Laboratory results from PubChem BioAssay (Tox21).
Results filed as inconclusive are left out. Calls of active or inactive are those of the source. Unless noted, calls come from the whole dose curve; as a rule, active = well fitted curve in the direction sought with a large enough effect in the repeat runs; inconclusive = weak or mixed curves; inactive = no such curve, though single readings can be large; an effect the other way counts as inactive or inconclusive.

Experiments:
[1] = biological target: Thyrotropin receptor (Homo sapiens) (UniProt P16473); test: qHTS assay to identify small molecule antagonists of the thyroid stimulating hormone receptor (TSHR) signaling pathway (AID 1259385; calls by dose curve; note: nearly all actives have a fitted effect of over 20% in size); conditions: TSHR-HEK293 cAMP HTRF, TSH-stimulated antagonist mode; series mostly up to 92.4 µM
Chain of Thyrotropin receptor (Homo sapiens) (P16473 whole entry, looked up): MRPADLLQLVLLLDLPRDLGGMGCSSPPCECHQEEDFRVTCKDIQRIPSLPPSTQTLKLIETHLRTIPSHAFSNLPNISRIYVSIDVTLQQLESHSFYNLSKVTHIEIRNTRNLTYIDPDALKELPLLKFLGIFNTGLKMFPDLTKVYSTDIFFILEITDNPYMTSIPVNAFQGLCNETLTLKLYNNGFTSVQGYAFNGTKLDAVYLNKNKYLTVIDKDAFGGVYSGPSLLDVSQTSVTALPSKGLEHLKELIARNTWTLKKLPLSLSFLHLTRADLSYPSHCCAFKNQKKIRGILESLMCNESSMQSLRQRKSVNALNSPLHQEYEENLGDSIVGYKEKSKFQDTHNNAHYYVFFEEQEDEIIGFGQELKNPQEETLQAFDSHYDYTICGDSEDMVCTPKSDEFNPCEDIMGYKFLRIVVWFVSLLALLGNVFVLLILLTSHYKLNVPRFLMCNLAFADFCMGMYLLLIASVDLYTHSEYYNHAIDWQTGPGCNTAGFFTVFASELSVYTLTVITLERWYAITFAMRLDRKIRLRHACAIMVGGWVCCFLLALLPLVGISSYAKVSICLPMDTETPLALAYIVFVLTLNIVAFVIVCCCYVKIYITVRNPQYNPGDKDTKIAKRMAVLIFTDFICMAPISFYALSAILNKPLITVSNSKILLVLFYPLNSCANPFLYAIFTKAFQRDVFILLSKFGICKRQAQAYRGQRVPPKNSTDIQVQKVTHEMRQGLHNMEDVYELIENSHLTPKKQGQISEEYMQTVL
Outline: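 Antagonist mode: compound-treated TSHR-expressing HEK293 cells were stimulated with 1.5 ng/mL TSH (final) in presence of Ro20-1724 for 30 min at RT. HTRF cAMP detection after 1 h; each compound tested at 15 concentrations, triplicate.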

[2] = qHTS assay to identify small molecule agonists of the estrogen receptor alpha (ER-alpha) signaling pathway in the presence of an antagonist - cell viability counter screen (AID 1259386); conditions: VM7Luc4E2 viability, CellTiter-Fluor fluorescence, 22 h; series mostly up to 92.4 µM;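 note: cells exposed to compounds for 22 h at 37 °C before the viability read; nearly all actives have a fitted effect of over 30% in size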
Outline: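 Cells are starved of estrogens for 5 days in charcoal-stripped serum, seeded for 24hr and co-treated with ICI-182,780 (10.0nM final) and test compounds. After 22hr at 37C, viability is read as CellTiter-Fluor fluorescence.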

[3] = biological target: Progesterone receptor (Homo sapiens) (UniProt P06401); test: qHTS assay to identify small molecule agonists of the progesterone receptor (PR) signaling pathway (AID 1346784; calls by dose curve; note: nearly all actives have a fitted effect of over 30% in size); conditions: PR-UAS-bla HEK293T, beta-lactamase FRET ratio, 16 h; series mostly up to 92.4 µM
Chain of Progesterone receptor (Homo sapiens) (P06401 whole entry, looked up): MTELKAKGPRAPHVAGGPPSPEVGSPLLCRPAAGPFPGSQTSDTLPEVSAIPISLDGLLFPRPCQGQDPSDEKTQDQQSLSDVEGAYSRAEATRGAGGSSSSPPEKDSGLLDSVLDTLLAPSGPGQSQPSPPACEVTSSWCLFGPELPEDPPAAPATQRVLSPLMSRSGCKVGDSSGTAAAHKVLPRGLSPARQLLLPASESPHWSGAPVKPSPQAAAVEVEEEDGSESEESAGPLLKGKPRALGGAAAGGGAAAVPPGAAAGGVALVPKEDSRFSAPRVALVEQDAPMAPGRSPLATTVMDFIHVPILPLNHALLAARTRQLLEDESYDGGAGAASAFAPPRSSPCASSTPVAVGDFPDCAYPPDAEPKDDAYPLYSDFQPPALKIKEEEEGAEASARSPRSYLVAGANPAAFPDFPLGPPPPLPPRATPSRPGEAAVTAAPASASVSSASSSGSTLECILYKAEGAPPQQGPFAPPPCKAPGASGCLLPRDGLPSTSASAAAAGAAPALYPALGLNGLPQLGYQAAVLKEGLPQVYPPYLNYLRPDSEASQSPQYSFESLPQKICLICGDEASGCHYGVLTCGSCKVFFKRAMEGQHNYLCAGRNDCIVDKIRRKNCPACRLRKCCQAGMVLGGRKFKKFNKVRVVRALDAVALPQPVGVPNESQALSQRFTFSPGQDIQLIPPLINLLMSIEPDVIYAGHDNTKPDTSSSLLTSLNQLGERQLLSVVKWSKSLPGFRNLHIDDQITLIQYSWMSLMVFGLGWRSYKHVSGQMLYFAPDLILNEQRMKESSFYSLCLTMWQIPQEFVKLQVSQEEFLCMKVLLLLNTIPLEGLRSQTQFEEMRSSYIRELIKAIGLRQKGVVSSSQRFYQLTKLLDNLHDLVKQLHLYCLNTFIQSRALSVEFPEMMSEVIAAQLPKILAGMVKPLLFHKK
Outline: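 Compounds were tested for PR agonism in HEK 293T cells bearing a beta-lactamase gene under UAS control. Treatment lasted 16 hr at 37C; signal came from fluorescence of a FRET substrate.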

[4] = biological target: Progesterone receptor (Homo sapiens) (UniProt P06401); test: qHTS assay to identify small molecule antagonists of the progesterone receptor (PR) signaling pathway (AID 1346795; active = well fitted inhibition curve with a large enough effect in the signal ratio in the repeat runs, not every such curve was filed as active; the % refers to the signal ratio); conditions: PR-UAS-bla HEK293T, beta-lactamase FRET ratio, 16 h; series mostly up to 92.4 µM
Outline: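 In HEK293T cells bearing the PR-UAS-bla reporter, compound effects on promegestone-driven (1 nM) beta-lactamase expression are assessed after 16 hr using a fluorescent FRET substrate incubated 2 hr at room temperature.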

[5] = qHTS assay to identify small molecule antagonists of the progesterone receptor (PR) signaling pathway - cell viability counter screen (AID 1346798); conditions: PR-UAS-bla HEK293T viability, CellTiter-Glo luminescence, 16 h; series mostly up to 92.4 µM; note: nearly all actives have a fitted effect of over 50% in size
Outline: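 Following a 4 hr attachment, PR-UAS-bla HEK293T cells in charcoal-stripped FBS medium were exposed to compounds with R5020 for 16 hr; CellTiter-Glo was added and luminescence read after 30 min at room temperature.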

[6] = qHTS assay to identify small molecule agonists of the progesterone receptor (PR) signaling pathway - cell viability counter screen (AID 1346799; calls by dose curve; note: nearly all actives have a fitted effect of over 45% in size); conditions: PR-UAS-bla HEK293T viability, CellTiter-Glo luminescence, 16 h; series mostly up to 92.4 µM
Outline: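 Here, 3,000 PR-UAS-bla HEK293T cells per well were treated with compounds for 16 hr after a 6 hr preincubation at 37C and 5% CO2; cell viability is the CellTiter-Glo luminescence signal.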

[7] = qHTS assay to identify small molecule antagonists of the TGF-beta/Smad signaling pathway - cell viability counter screen (AID 1346824); conditions: SBE-bla HEK293T viability, CellTiter-Glo luminescence; series mostly up to 76.8 µM; note: nearly all actives have a fitted effect of over 50% in size
Outline: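 Cytotoxicity counter-screen run in the same wells as the beta-lactamase Smad reporter read: CellTiter-Glo luminescence after 30 min at room temperature. HEK 293T SBE-bla cells had 5 hr compound exposure at 37 C with TGF-beta1 (0.25 ng/mL stock).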

[8] = qHTS assay to identify small molecule agonists of the TGF-beta/Smad signaling pathway - cell viability counter screen (AID 1346829); conditions: SBE-bla HEK293T viability, CellTiter-Glo luminescence, 5 h; series mostly up to 76.8 µM; note: top concentration of the series differs between compounds; nearly all actives have a fitted effect of over 45% in size
Outline: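 Here the cytotoxicity of library compounds is measured in SBE-bla HEK 293T cells treated for 5 hr, using CellTiter-Glo added to wells already read for the beta-lactamase reporter.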

[9] = qHTS assay to identify small molecule agonists of the TGF-beta/Smad signaling pathway (AID 1346859; active = well fitted activation curve with a large enough effect in the signal ratio in the repeat runs, not every such curve was filed as active; the % refers to the signal ratio); conditions: SBE-bla HEK293T, TGF-beta/Smad beta-lactamase reporter, 5 h; series mostly up to 76.8 µM
Outline: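 Each well held 4,000 SBE-bla HEK 293T cells incubated overnight before compound addition; 5 hr later the cleavable FRET substrate went on for 2 hr at room temperature, and fluorescence was read at two emissions.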

[10] = biological target: Thyrotropin-releasing hormone receptor (Homo sapiens) (UniProt P34981); test: qHTS assay to identify small molecule antagonists of the thyrotropin-releasing hormone receptor (TRHR) signaling pathway (AID 1346877; active = well fitted inhibition curve with a large enough effect in the repeat runs, not every such curve was filed as active); conditions: TRHR-HEK293, TRH-induced calcium fluorescence, antagonist mode; series mostly up to 51.3 µM
Chain of Thyrotropin-releasing hormone receptor (Homo sapiens) (P34981 whole entry, looked up): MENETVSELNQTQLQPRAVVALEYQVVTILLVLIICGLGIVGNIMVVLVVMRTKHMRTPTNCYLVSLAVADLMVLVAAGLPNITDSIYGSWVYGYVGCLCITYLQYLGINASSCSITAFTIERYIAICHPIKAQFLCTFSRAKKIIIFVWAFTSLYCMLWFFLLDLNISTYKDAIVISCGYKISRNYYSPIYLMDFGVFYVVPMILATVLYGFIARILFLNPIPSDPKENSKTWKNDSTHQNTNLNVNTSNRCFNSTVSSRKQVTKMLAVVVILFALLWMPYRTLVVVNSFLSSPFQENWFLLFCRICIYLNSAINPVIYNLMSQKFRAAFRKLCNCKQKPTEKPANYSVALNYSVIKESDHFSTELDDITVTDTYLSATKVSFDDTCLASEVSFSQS
Outline: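 Cells (TRHR-HEK293) are plated and kept 18 h at 37 °C/5% CO2. A calcium-sensitive dye is added for 2 h, compound follows for 5 min at room temperature, and TRH is then given at 1 nM final.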

Measured: Potency

CCc1ccc(C(=O)C(C)CN2CCCCC2)cc1 (centres undefined)
inactive: all assays above

OCCOc1cccc(OCCO)c1
not listed: [7]
inactive: all other assays above

C[C@@H](O)[C@H]1C(=O)N2C(C(=O)O)=C(S[C@@H]3CN[C@H](CNS(N)(=O)=O)C3)[C@H](C)[C@H]12
inactive: all assays above

COc1ccnc2c1CCCCC2S(=O)c1nc2ccccc2[nH]1 (centres undefined)
inactive: all assays above

CCCCCO
inactive: all assays above

CC(=O)Nc1ccn(C2COC(COC(=O)c3ccccc3)O2)c(=O)n1 (centres undefined)
not listed: [9]
inactive: all other assays above

COC(=O)c1cc(Cl)ccc1[N+](=O)[O-]
inactive: all assays above

C=CC(=O)OCCCCCCCCCC
not listed: [7]
inactive: all other assays above

Nc1ncnc2c1ncn2[C@@H]1O[C@H](CO)[C@@H](O)[C@H]1O
inactive: all assays above

C=CC(O)CCCCC (centres undefined)
inactive: all assays above

CCCCOc1ccc(N)cc1
inactive: all assays above

Cc1ccc2ccccc2c1[N+](=O)[O-]
inactive: all assays above

C1CCN(CN2CCCCC2)CC1
inactive: all assays above

CC(CCl)OC(C)CCl (centres undefined)
inactive: all assays above

CCCCCCCCCCCCN1CCOCC1
not listed: [7]
inactive: all other assays above

CC(C)=CCC[C@H](C)CCO
inactive: all assays above

CC(CN=Cc1ccccc1O)N=Cc1ccccc1O (centres undefined)
inactive: all assays above

CCCCCCCCCCCCCCCCC(=O)O
inactive: all assays above

CC1(C)CC(=O)CC(C)(C)N1
inactive: all assays above

CCCC1CCCC(=O)O1 (centres undefined)
not listed: [9]
inactive: all other assays above

CC(C)=CCCC(C)C=O (centres undefined)
inactive: all assays above

C=C[Si]1(C)O[Si](C)(C=C)O[Si](C)(C=C)O[Si](C)(C=C)O1 (centres undefined)
inactive: all assays above

O=C1OC(=O)C2CC=CCC12 (centres undefined)
inactive: all assays above

CC(C)(C(=O)O)c1ccc(C(O)CCCN2CCC(C(O)(c3ccccc3)c3ccccc3)CC2)cc1 (centres undefined)
inactive: all assays above

Cc1cc(SC2=C(O)C[C@@](CCc3ccc(N)cc3)(C(C)C)OC2=O)c(C(C)(C)C)cc1CO
not listed: [9]
inactive: all other assays above
